The panel holds about 83,000 compounds, 20% with a hit somewhere; the sample as a whole holds those more often.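 Note: values are percent growth. 100 is the growth of untreated cells, values between 100 and 0 indicate rising inhibition; between -100 and 0 indicates cell death.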 Activity calls are given as the source filed them. The calls were made as follows: active = growth percent below 10; inactive = the rest.
What was measured:
Assay in all cases: NCI-60 one-dose screen, 48 h (100 = growth as untreated, 0 = no growth, -100 = all killed)
Settings in all cases: 10 µM unless noted
SK-MEL-2 melanoma = tested on: SK-MEL-2 melanoma
EKVX NSCLC = tested on: EKVX NSCLC
SN12C renal = tested on: SN12C renal
UO-31 renal = tested on: UO-31 renal
TK-10 renal = tested on: TK-10 renal
ACHN renal = tested on: ACHN renal
CAKI-1 renal = tested on: CAKI-1 renal
A498 renal = tested on: A498 renal
CCRF-CEM leukemia = tested on: CCRF-CEM leukemia
MOLT-4 leukemia = tested on: MOLT-4 leukemia

Measured: growth

CC(=O)Nc1c(Cl)cc2c(c1Cl)Cc1ccccc1-2
inactive: SK-MEL-2 melanoma 93.8% | EKVX NSCLC 64.3% | SN12C renal 90.9% | UO-31 renal 69.2% | TK-10 renal 115% | ACHN renal 100% | CAKI-1 renal 86.1% | A498 renal 93.7% | CCRF-CEM leukemia 102% | MOLT-4 leukemia 93%

Fc1ccc(-c2nn3c(-c4cc(C(F)(F)F)cc(C(F)(F)F)c4)nnc3s2)cc1
inactive: EKVX NSCLC 71.1% | SN12C renal 46.7% | UO-31 renal 29.2% | ACHN renal 11.6% | CAKI-1 renal 69.8% | CCRF-CEM leukemia 87% | MOLT-4 leukemia 93%
active: SK-MEL-2 melanoma -33.3% | TK-10 renal -40% | A498 renal -18.5%

CC[n+]1c(/C=C/c2ccc(N3CCCC3)cc2)cccc1/C=C/c1ccc(N2CCCC2)cc1
inactive: MOLT-4 leukemia 10.3%
active: SK-MEL-2 melanoma -89.8% | EKVX NSCLC -76.4% | SN12C renal -79.9% | UO-31 renal -92.6% | TK-10 renal -80.5% | ACHN renal -96.3% | CAKI-1 renal -67.9% | A498 renal -93% | CCRF-CEM leukemia -7.16%

CN(C)CCCN=c1cc2c(=O)n(CCCN(C)C)c(=O)c3c(NCCCN(C)C)cc4c(O)n(CCCN(C)C)c(=O)c1c4c3-2
active: SK-MEL-2 melanoma -9.31% | EKVX NSCLC -18.4% | SN12C renal 9.31% | UO-31 renal -26.6% | TK-10 renal 7.45% | ACHN renal -41.6% | CAKI-1 renal 4.58% | A498 renal -64.8%
inactive: CCRF-CEM leukemia 10.8% | MOLT-4 leukemia 25.1%

Nc1ccc2c(c1Br)Cc1ccccc1-2
inactive: SK-MEL-2 melanoma 94.2% | EKVX NSCLC 68% | SN12C renal 86.6% | UO-31 renal 54.4% | TK-10 renal 123% | ACHN renal 95.8% | CAKI-1 renal 98.6% | A498 renal 86.8% | CCRF-CEM leukemia 53.2% | MOLT-4 leukemia 68.4%

COc1ccc2c(c1)CC/C(=C\c1ccc(OCC(=O)Nc3nc4ccccc4s3)cc1)C2=O
active: CCRF-CEM leukemia -37%
inactive: SK-MEL-2 melanoma 63% | EKVX NSCLC 95.9% | SN12C renal 88.3% | UO-31 renal 22.2% | TK-10 renal 112% | ACHN renal 97.2% | CAKI-1 renal 79.3% | A498 renal 117% | MOLT-4 leukemia 71.2%

Cc1cc(C(=O)Nc2ccc3cc(CN4CCOCC4)ccc3n2)c(C)n1-c1ccccc1
active: CCRF-CEM leukemia 8.79% | MOLT-4 leukemia -17.4%
inactive: SK-MEL-2 melanoma 16.6% | EKVX NSCLC 44.9% | SN12C renal 73% | UO-31 renal 53.3% | TK-10 renal 70.4% | ACHN renal 50.5% | CAKI-1 renal 49.7% | A498 renal 79.8%

CS(=O)(=O)N1CCN(Cc2cc3nc(-c4cccc5[nH]ncc45)nc(N4CCOCC4)c3s2)CC1 (tested in a mixture with another compound)
inactive: SK-MEL-2 melanoma 33.4% | EKVX NSCLC 16.7% | SN12C renal 17% | TK-10 renal 20.5% | ACHN renal 12.2% | CCRF-CEM leukemia 20.9%
active: UO-31 renal -12.9% | CAKI-1 renal -1.96% | A498 renal -62.1% | MOLT-4 leukemia 8.77%

Cc1cc(=O)[nH]c(/C(=N/Nc2ccccc2)C(=O)c2ccc(Cl)cc2)n1
inactive: SK-MEL-2 melanoma 102% | EKVX NSCLC 103% | SN12C renal 93.2% | UO-31 renal 116% | TK-10 renal 65.5% | ACHN renal 111% | CAKI-1 renal 104% | A498 renal 84% | CCRF-CEM leukemia 66% | MOLT-4 leukemia 39.8%

c1ccc(N2c3nc4ccccc4cc3Sc3cc4ccccc4nc32)nc1
inactive: SK-MEL-2 melanoma 39.4% | EKVX NSCLC 68.9% | SN12C renal 76.1% | UO-31 renal 26.9% | TK-10 renal 114% | ACHN renal 92% | CAKI-1 renal 69% | A498 renal 73.2% | CCRF-CEM leukemia 87.5% | MOLT-4 leukemia 78%

C=C(CN1CCc2c([nH]c3ccccc23)C1)c1ccc(C(=O)Nc2ccon2)cc1
inactive: SK-MEL-2 melanoma 75.8% | EKVX NSCLC 80.3% | SN12C renal 93.8% | UO-31 renal 30.7% | TK-10 renal 131% | ACHN renal 99% | CAKI-1 renal 83.9% | A498 renal 116% | CCRF-CEM leukemia 81.2% | MOLT-4 leukemia 77.1%

O=C(C(=O)c1cc(Br)ccc1O)c1cc(Br)ccc1O
inactive: SK-MEL-2 melanoma 28.4% | EKVX NSCLC 88.2% | SN12C renal 59.4% | UO-31 renal 24.8% | TK-10 renal 61.4% | ACHN renal 55.8% | CAKI-1 renal 50% | A498 renal 93.5% | CCRF-CEM leukemia 53.2% | MOLT-4 leukemia 37.6%

Cc1cc(Cl)ccc1Nc1nc(C(F)(F)F)ccc1C(=O)N/N=C/c1ccc(Cl)cc1
active: SK-MEL-2 melanoma -20.6% | EKVX NSCLC 3.77% | SN12C renal 4.31% | UO-31 renal -43.3% | TK-10 renal 9.18% | ACHN renal -1.46% | CAKI-1 renal -23.1% | A498 renal -21.1% | CCRF-CEM leukemia -18.8% | MOLT-4 leukemia -20.1%

Cc1ccc2nc(SCC(=O)Nc3ccc(-c4nc5ccccc5s4)c(Cl)c3)[nH]c2c1
inactive: SK-MEL-2 melanoma 105% | EKVX NSCLC 119% | SN12C renal 107% | UO-31 renal 95% | TK-10 renal 109% | ACHN renal 106% | CAKI-1 renal 105% | A498 renal 105% | CCRF-CEM leukemia 103% | MOLT-4 leukemia 99.8%

O=C(Nc1ccccc1OC(=O)c1ccccc1)c1ccccc1
inactive: SK-MEL-2 melanoma 83.1% | EKVX NSCLC 110% | SN12C renal 69.6% | UO-31 renal 77.4% | TK-10 renal 101% | ACHN renal 98.9% | CAKI-1 renal 91.5% | A498 renal 81.4% | CCRF-CEM leukemia 27.1% | MOLT-4 leukemia 26.2%

CC(=O)OCC(=O)[C@@]1(O)CC[C@H]2[C@@H]3CCC4=CC(=O)CC[C@]4(C)[C@@]3(F)[C@@H](O)C[C@@]21C
inactive: SK-MEL-2 melanoma 104% | EKVX NSCLC 88.8% | SN12C renal 84.2% | UO-31 renal 82.5% | TK-10 renal 99.2% | ACHN renal 98.5% | CAKI-1 renal 115% | A498 renal 103% | CCRF-CEM leukemia 71.7% | MOLT-4 leukemia 90.2%

Cc1ccc(OCC(=O)Nc2ccc(Oc3ccccc3)cc2)c([N+](=O)[O-])n1
inactive: SK-MEL-2 melanoma 30.9% | EKVX NSCLC 89.5% | SN12C renal 68.5% | TK-10 renal 92.2% | ACHN renal 101% | CAKI-1 renal 84.3% | A498 renal 107% | CCRF-CEM leukemia 88% | MOLT-4 leukemia 81.8%
active: UO-31 renal -38.4%

CC1Cc2ccccc2N1C(=O)c1ccc(C(=O)c2ccccc2)cc1 (stereo not given)
inactive: SK-MEL-2 melanoma 19% | EKVX NSCLC 88.3% | SN12C renal 81.9% | UO-31 renal 49.8% | TK-10 renal 84.1% | ACHN renal 89.7% | CAKI-1 renal 77.8% | A498 renal 95.5% | CCRF-CEM leukemia 94.3% | MOLT-4 leukemia 91.5%

CCN(Cc1cccc(S(=O)(=O)[O-])c1)c1ccc(C(=C2C=CC(=[N+](CC)Cc3cccc(S(=O)(=O)O)c3)C=C2)c2ccccc2S(=O)(=O)O)cc1
inactive: SK-MEL-2 melanoma 115% | EKVX NSCLC 94.1% | SN12C renal 109% | UO-31 renal 85.9% | TK-10 renal 93.1% | ACHN renal 104% | CAKI-1 renal 96.7% | A498 renal 134% | CCRF-CEM leukemia 95.3% | MOLT-4 leukemia 96.5%

COc1ccc2nc(N/N=C(\C)c3ccccn3)cc(C)c2c1
inactive: SN12C renal 11.8% | TK-10 renal 18.4%
active: SK-MEL-2 melanoma -22.8% | EKVX NSCLC -84.4% | UO-31 renal -31% | ACHN renal -13.8% | CAKI-1 renal -3.71% | A498 renal -64.5% | CCRF-CEM leukemia -37.4% | MOLT-4 leukemia -49.9%

O=c1ccn(C2CC=C(CO)O2)c(=O)[nH]1 (stereo not given)
inactive: SK-MEL-2 melanoma 105% | EKVX NSCLC 105% | SN12C renal 92.1% | UO-31 renal 110% | TK-10 renal 100% | ACHN renal 109% | CAKI-1 renal 63.1% | A498 renal 101% | CCRF-CEM leukemia 90.4% | MOLT-4 leukemia 101%

O=c1[nH]c(SCc2ccccc2)nc2nc(Nc3ccc(NC(=S)Nc4ccccc4)cc3)nc(-c3ccc(O)cc3O)c12
inactive: SK-MEL-2 melanoma 87.8% | EKVX NSCLC 95.9% | SN12C renal 88% | UO-31 renal 107% | TK-10 renal 133% | ACHN renal 89.5% | CAKI-1 renal 101% | A498 renal 108% | CCRF-CEM leukemia 94.5% | MOLT-4 leukemia 93%

O=C1OC2(c3ccccc31)c1ccccc1-c1ccccc12
inactive: SK-MEL-2 melanoma 65% | EKVX NSCLC 87.9% | SN12C renal 90.4% | UO-31 renal 65.7% | TK-10 renal 82.7% | ACHN renal 101% | CAKI-1 renal 62.3% | A498 renal 69.8% | CCRF-CEM leukemia 72.4% | MOLT-4 leukemia 82.9%

COC(=O)C1(NC(=O)CNC(=O)OCc2ccccc2)CCCC1
inactive: SK-MEL-2 melanoma 102% | EKVX NSCLC 98.2% | SN12C renal 95.4% | UO-31 renal 93.1% | TK-10 renal 99.9% | ACHN renal 105% | CAKI-1 renal 100% | A498 renal 96.9% | CCRF-CEM leukemia 101% | MOLT-4 leukemia 111%

COc1cc(/C=N/NC(=O)c2ccc(C(F)(F)F)nc2Nc2ccc(Cl)cc2C)ccc1O
active: UO-31 renal 0.291% | A498 renal -37.9% | MOLT-4 leukemia -23.6%
inactive: SK-MEL-2 melanoma 18.8% | EKVX NSCLC 38.4% | SN12C renal 68.6% | TK-10 renal 49.7% | ACHN renal 33.4% | CAKI-1 renal 39.6% | CCRF-CEM leukemia 12.6%

NS(=O)(=O)N(c1cc(C(F)(F)F)cc(C(F)(F)F)c1)C1CCN(Cc2ccc(C(F)(F)F)cc2)CC1
inactive: SK-MEL-2 melanoma 28% | EKVX NSCLC 16.2% | SN12C renal 55.1% | UO-31 renal 64.6% | TK-10 renal 67% | ACHN renal 69.5% | CAKI-1 renal 66.2% | A498 renal 28.2% | CCRF-CEM leukemia 23.6% | MOLT-4 leukemia 20.3%

O=c1c2c(=NCCCN3CCCC3)cc3c(=O)n(CCCN4CCCC4)c(=O)c4c(NCCCN5CCCC5)cc(c(O)n1CCCN1CCCC1)c2c4-3
active: SK-MEL-2 melanoma 1.12% | EKVX NSCLC -17.2% | UO-31 renal -34.9% | ACHN renal -31.2% | A498 renal -67.3%
inactive: SN12C renal 10.3% | TK-10 renal 13.1% | CAKI-1 renal 14.4% | CCRF-CEM leukemia 10.1% | MOLT-4 leukemia 16.5%
